Measured values reported in PubChem BioAssay (NCI).
About 79,000 compounds went through this panel and 15% of them were active in at least one assay; those are over-represented in the sample as a whole. The source made the active and inactive calls. Cut-off read from the data, not from the text of the source: active = growth inhibition above about 70%; inactive = the rest.

Columns and labels:
[1] = NCI Yeast Anticancer Drug Screen. Data for the mlh1 strain (AID 171);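 note: 0% = growth of vehicle-treated control cultures of the same strain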; conditions: S. cerevisiae mlh1 strain growth inhibition, active compounds read high
Procedure, shortened: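 Steps: expose the defined-mutant yeast strain to compound; expose a parallel culture to vehicle; measure growth; express compound effect as inhibition relative to the vehicle culture.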

[2] = NCI Yeast Anticancer Drug Screen. Data for the sgs1 strain (AID 173);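 note: 0% = growth of vehicle-only control cultures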; conditions: S. cerevisiae sgs1 mutant, active compounds read high
Procedure, shortened: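 Treat defined-mutant yeast with compound; measure growth; calculate inhibition relative to vehicle-treated cells.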

[3] = NCI Yeast Anticancer Drug Screen. Data for the mlh1 rad18 strain (AID 175); conditions: S. cerevisiae mlh1 rad18 strain growth inhibition, active compounds read high
Procedure, shortened: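 Test agents were incubated with a yeast strain of defined genotype (DNA damage repair defect). Inhibition of growth was derived by comparison with vehicle-exposed cultures.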

[4] = NCI Yeast Anticancer Drug Screen. Data for the rad52 strain (AID 147);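 note: 0% = growth of vehicle-treated control cultures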; conditions: S. cerevisiae rad52 mutant growth inhibition, active compounds read high
Procedure, shortened: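 Screen used a yeast mutant impaired in DNA repair. After compound exposure, growth was measured. Values reflect inhibition compared with vehicle-treated cells.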

[5] = NCI Yeast Anticancer Drug Screen. Data for the wt1 strain (AID 149);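 note: 0% = growth of vehicle-treated wt1 cultures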; conditions: S. cerevisiae wt1 strain (SPY 50644) growth inhibition, active compounds read high
Procedure, shortened: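 Yeast wt1 strain exposed to compounds; growth inhibition measured relative to vehicle-treated controls.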

[6] = NCI Yeast Anticancer Drug Screen. Data for the rad50EPP+ strain (AID 151);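 note: 0% = growth of vehicle-treated control cultures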; conditions: S. cerevisiae rad50 mutant strain, active compounds read high
Procedure, shortened: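 Exposing the rad50EPP+ strain to each compound, growth was compared with vehicle-only cultures to give inhibition.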

[7] = NCI Yeast Anticancer Drug Screen. Data for the mgt1 strain (AID 153); conditions: S. cerevisiae mgt1 mutant growth inhibition, active compounds read high
Procedure, shortened: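 Genetically defined yeast (mgt1) treated with compound; inhibition of growth expressed against vehicle-treated controls.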

[8] = NCI Yeast Anticancer Drug Screen. Data for the rad50 strain (AID 155);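 note: 0% = growth of vehicle-only cultures of the same strain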; conditions: S. cerevisiae rad50 strain growth inhibition, active compounds read high
Procedure, shortened: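 Yeast carrying a defined DNA repair defect were exposed to test compounds, and growth was compared with vehicle-treated controls to give percent inhibition.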

[9] = NCI Yeast Anticancer Drug Screen. Data for the mec2-1 strain (AID 157); conditions: S. cerevisiae mec2-1 strain, active compounds read high
Procedure, shortened: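 Readout is yeast growth inhibition, normalised to vehicle-treated controls, in the mec2-1 strain exposed to compound.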

[10] = NCI Yeast Anticancer Drug Screen. Data for the sgs1 mgt1 strain (AID 161);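 note: 0% = growth of cultures given vehicle only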; conditions: S. cerevisiae sgs1 mgt1 strain, active compounds read high
Procedure, shortened: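 Yeast cells carrying a defined DNA-repair defect were exposed to test compounds. Growth inhibition was measured relative to vehicle-treated controls.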

[11] = NCI Yeast Anticancer Drug Screen. Data for the CLN2oe strain (AID 163);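 note: 0% = growth of vehicle-only control cultures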; conditions: S. cerevisiae CLN2oe strain, active compounds read high
Procedure, shortened: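 Values reflect how much compound exposure reduced yeast growth, referenced to vehicle-exposed cells. Assay organism is a strain with a defined genetic change affecting cell-cycle control.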

[12] = NCI Yeast Anticancer Drug Screen. Data for the cln2 rad14 strain (AID 165);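 note: 0% = growth equal to vehicle treated cultures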; conditions: S. cerevisiae cln2 rad14 strain, active compounds read high
Procedure, shortened: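 Relative to vehicle controls, growth inhibition of compound-treated cln2 rad14 yeast was recorded.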

[13] = NCI Yeast Anticancer Drug Screen. Data for the bub3 strain (AID 167); conditions: S. cerevisiae bub3 mutant strain, active compounds read high
Procedure, shortened: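 Compounds were applied to a genetically altered yeast strain carrying a cell-cycle control defect. Growth inhibition was scored against vehicle-treated controls.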

[14] = NCI Yeast Anticancer Drug Screen. Data for the wt2 strain (AID 169);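 note: 0% = growth of vehicle-treated yeast cultures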; conditions: S. cerevisiae wt2 strain growth inhibition, active compounds read high
Procedure, shortened: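 Values express reduction in yeast growth under compound treatment, referenced to vehicle-treated cells.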

[15] = NCI Yeast Anticancer Drug Screen. Data for the rad18 strain (AID 177); conditions: S. cerevisiae rad18 mutant growth inhibition, active compounds read high
Procedure, shortened: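 A genetically defined yeast mutant impaired in DNA damage repair was treated with test compounds, then its growth was measured against cultures receiving vehicle alone.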

[16] = at 5.0 µM (retest, dose inferred, filed as 0.5)
[17] = at 50.0 µM (retest, dose inferred, filed as 5.0)

Measured: growth inhibition

CC1CCCN(CCc2ccccc2)CC1 (stereo unspecified)
active: [3]; [17] 78%
inactive: [1]; at 1.2 µM 1% | [1]; at 3.7 µM 4% | [1]; at 11.0 µM 10% | [1]; at 33.0 µM 15% | [1]; at 100.0 µM 14% | [2]; at 1.2 µM 0% | [2]; at 3.7 µM 7% | [2]; at 11.0 µM 16% | [2]; at 33.0 µM 23% | [2]; at 100.0 µM 21% | [3]; [16] 19% | [3]; at 50.0 µM 34.9%

CS(=O)(=O)OCCN(CCOS(C)(=O)=O)c1ccc(C=O)cc1
inactive: [4]; at 1.2 µM 11% | [4]; at 3.7 µM 33% | [4]; at 11.0 µM 62% | [5]; at 1.2 µM 0% | [5]; at 3.7 µM -19% | [5]; at 11.0 µM 10% | [5]; at 33.0 µM 28% | [5]; at 100.0 µM 49% | [6]; at 1.2 µM 4% | [6]; at 3.7 µM 6% | [6]; at 11.0 µM 9% | [6]; at 33.0 µM 30% | [6]; at 100.0 µM 51% | [7]; at 1.2 µM 5% | [7]; at 3.7 µM 13% | [7]; at 11.0 µM 32% | [7]; at 33.0 µM 58% | [8]; at 1.2 µM 16% | [8]; at 3.7 µM 34% | [8]; [16] 33% | [8]; at 11.0 µM 60% | [9]; at 1.2 µM 8% | [9]; at 3.7 µM 20% | [9]; [16] 29% | [9]; at 11.0 µM 43% | [10]; [16] 26% | [11]; at 1.2 µM -10% | [11]; at 3.7 µM -1% | [11]; at 11.0 µM 15% | [11]; at 33.0 µM 35% | [11]; at 100.0 µM 65% | [12]; [16] 8% | [12]; at 50.0 µM 65.2% | [13]; at 1.2 µM -6% | [13]; at 3.7 µM -3% | [13]; [16] -8% | [13]; at 11.0 µM 10% | [13]; at 33.0 µM 38% | [13]; [17] 37% | [14]; at 1.2 µM -1% | [14]; at 3.7 µM 12% | [14]; at 11.0 µM 18% | [14]; at 33.0 µM 43% | [1]; at 1.2 µM 2% | [1]; at 3.7 µM 11% | [1]; at 11.0 µM 25% | [1]; at 33.0 µM 53% | [2]; at 1.2 µM 15% | [2]; at 3.7 µM 35% | [2]; at 11.0 µM 58%
active: [4]; at 33.0 µM 83% | [4]; at 100.0 µM 91% | [7]; at 100.0 µM 78% | [8]; at 33.0 µM 80% | [8]; [17] 84% | [8]; at 50.0 µM 79.3% | [8]; at 100.0 µM 92% | [9]; at 33.0 µM 75% | [9]; [17] 88% | [9]; at 50.0 µM 83.6% | [9]; at 100.0 µM 90% | [10]; [17] 80% | [10]; at 50.0 µM 79.4% | [12]; [17] 74% | [13]; at 50.0 µM 73.2% | [13]; at 100.0 µM 72% | [14]; at 100.0 µM 85% | [1]; at 100.0 µM 82% | [2]; at 33.0 µM 80% | [2]; at 100.0 µM 89% | [3]; [16] 76% | [3]; [17] 95% | [3]; at 50.0 µM 91% | [15]; at 1.2 µM 85% | [15]; at 3.7 µM 92% | [15]; at 11.0 µM 95% | [15]; at 33.0 µM 96% | [15]; at 100.0 µM 96%
